The source of these data is PubChem BioAssay (NCI).

About 79,000 compounds went through this panel and 15% of them were active in at least one assay; those are over-represented in the sample as a whole. Unmarked numbers belong to inactive results. Activity calls are given as the source filed them. Rule as the data show it: active = growth inhibition above about 70%; inactive = the rest.

Test [1] can be described thus: NCI Yeast Anticancer Drug Screen. Data for the rad50 strain (AID 155).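 Also: 0% = growth of vehicle-only cultures of the same strain.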 Particulars: S. cerevisiae rad50 strain growth inhibition, active compounds read high. A digest of the protocol: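 Cells are treated with compound, grown, and their growth is then scored against vehicle-only cultures of the same repair-deficient yeast strain.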
The nature of test [2]: NCI Yeast Anticancer Drug Screen. Data for the mec2-1 strain (AID 157). To be noted: S. cerevisiae mec2-1 strain, active compounds read high. An outline of the steps: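 mec2-1 yeast strain, carrying an alteration in DNA damage repair or cell cycle control, was exposed to compounds; growth inhibition was measured relative to vehicle-treated controls.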
Test [3] can be described thus: NCI Yeast Anticancer Drug Screen. Data for the sgs1 mgt1 strain (AID 161).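 Also: 0% = growth of cultures given vehicle only.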 Particulars: S. cerevisiae sgs1 mgt1 strain, active compounds read high. An outline of the steps:
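Compounds are added to genetically altered yeast, and growth is compared with cultures given vehicle alone to give percent inhibition.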

Test [4] can be described thus: NCI Yeast Anticancer Drug Screen. Data for the cln2 rad14 strain (AID 165).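 Also: 0% = growth equal to vehicle treated cultures.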 To be noted: S. cerevisiae cln2 rad14 strain, active compounds read high. A digest of the protocol:
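Yeast carrying cln2 and rad14 alterations (cell cycle control and DNA damage repair) were exposed to compounds. Growth inhibition was measured against vehicle-treated controls.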

The nature of test [5]: NCI Yeast Anticancer Drug Screen. Data for the bub3 strain (AID 167). Particulars: S. cerevisiae bub3 mutant strain, active compounds read high. A digest of the protocol: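 Part of a panel of yeast mutants defective in DNA damage repair or cell cycle regulation. Each strain is grown with compound, and inhibition is calculated relative to solvent-treated cultures.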
A short description of test [6]: NCI Yeast Anticancer Drug Screen. Data for the mlh1 rad18 strain (AID 175). Particulars: S. cerevisiae mlh1 rad18 strain growth inhibition, active compounds read high. A digest of the protocol:
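Growth inhibition of the yeast strain was measured after compound exposure and expressed relative to vehicle-treated controls. The strain carries defined defects in DNA damage repair.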

[7] abbreviates: at 5.0 µM (retest, dose inferred, filed as 0.5).
Where [8] appears, read: at 50.0 µM (retest, dose inferred, filed as 5.0).

Consider `Cc1cc(Cl)ccc1N1C(=O)C(=O)C(c2nc3ccccc3o2)C(=O)C1=O`, for which the growth inhibition in test [1] (setting [7]) was 31%; in test [1] (setting [8]), 98% (active); in test [1] (at 50.0 µM), 86.3% (active); in test [2] (setting [7]), 21%; in test [2] (setting [8]), 99% (active); in test [2] (at 50.0 µM), 64.7%. Also, the growth inhibition is 38% in test [3] (setting [7]); 98% (active) in test [3] (setting [8]); 88.8% (active) in test [3] (at 50.0 µM); 31% in test [4] (setting [7]); 98% (active) in test [4] (setting [8]); 79.9% (active) in test [4] (at 50.0 µM). Further, the growth inhibition is 22% in test [5] (setting [7]); 96% (active) in test [5] (setting [8]); 49.1% in test [5] (at 50.0 µM); 25% in test [6] (setting [7]); 96% (active) in test [6] (setting [8]); 87.8% (active) in test [6] (at 50.0 µM).
On to `CN(/N=C/c1ccc(C(=O)O)cc1)C1=NCCCCN1`, for which the growth inhibition in test [1] (setting [7]) is -2%; in test [1] (setting [8]), 29%; in test [1] (at 50.0 µM), 5.85%; in test [2] (setting [7]) it was -4%; in test [2] (setting [8]), 25%; in test [2] (at 50.0 µM), 3.4%. The growth inhibition is -2% in test [3] (setting [7]); 45% in test [3] (setting [8]); -7.95% in test [3] (at 50.0 µM); 3% in test [4] (setting [7]); 12% in test [4] (setting [8]); 40.5% in test [4] (at 50.0 µM). Further, the growth inhibition in test [5] (setting [7]) is 2%; in test [5] (setting [8]), 28%; in test [5] (at 50.0 µM), 3.2%; in test [6] (setting [7]) it was 1%; in test [6] (setting [8]) it was 33%; in test [6] (at 50.0 µM), -11.1%.
On to `CCN(CC)P(=S)(c1ccccc1CCP(=S)(c1ccccc1)c1ccccc1)N(CC)CC`, for which the growth inhibition is -6% in test [1] (setting [7]); 34% in test [1] (setting [8]); 91.2% (active) in test [1] (at 50.0 µM); -3% in test [2] (setting [7]); 21% in test [2] (setting [8]); 98.6% (active) in test [2] (at 50.0 µM). The growth inhibition was -6% in test [3] (setting [7]); 62% in test [3] (setting [8]); 97.6% (active) in test [3] (at 50.0 µM); -1% in test [4] (setting [7]); 11% in test [4] (setting [8]); 96.8% (active) in test [4] (at 50.0 µM). Besides, the growth inhibition is -2% in test [5] (setting [7]); 41% in test [5] (setting [8]); 59.6% in test [5] (at 50.0 µM); -4% in test [6] (setting [7]); 32% in test [6] (setting [8]); 97.1% (active) in test [6] (at 50.0 µM).
For `O=c1[nH]cnc2c1ncn2CCc1ccccc1`, the growth inhibition in test [1] (setting [7]) is 0%; in test [1] (setting [8]), -6%; in test [1] (at 50.0 µM), -11.6%; in test [2] (setting [7]) it was -6%; in test [2] (setting [8]) it was -2%; in test [2] (at 50.0 µM), -1.55%. In addition, the growth inhibition in test [3] (setting [7]) was -3%; in test [3] (setting [8]), -5%; in test [3] (at 50.0 µM), -4.45%; in test [4] (setting [7]), -4%; in test [4] (setting [8]), 3%; in test [4] (at 50.0 µM), 49.1%. Moreover, the growth inhibition in test [5] (setting [7]) is 0%; in test [5] (setting [8]), 4%; in test [5] (at 50.0 µM), 4.85%; in test [6] (setting [7]) it was 4%; in test [6] (setting [8]), -10%; in test [6] (at 50.0 µM), -19.8%.
Take `Cc1ccc(/C=N/NC(N)=S)cc1C`: the growth inhibition in test [1] (setting [7]) is -6%; in test [1] (setting [8]), 18%; in test [1] (at 50.0 µM), 45.1%; in test [2] (setting [7]) it was -4%; in test [2] (setting [8]), 3%; in test [2] (at 50.0 µM), 10.8%. Also, the growth inhibition is -5% in test [3] (setting [7]); 9% in test [3] (setting [8]); 61.7% in test [3] (at 50.0 µM); -12% in test [4] (setting [7]); -13% in test [4] (setting [8]); -11.1% in test [4] (at 50.0 µM). The growth inhibition in test [5] (setting [7]) is -4%; in test [5] (setting [8]) it was -2%; in test [5] (at 50.0 µM), 34.8%; in test [6] (setting [7]) it was -6%; in test [6] (setting [8]), 7%; in test [6] (at 50.0 µM), 65.6%.
`C1=C(c2ccccc2)C(c2ccccc2)C(c2ccccc2)C/C1=N/OCCN1CCCC1` (stereo not given): the growth inhibition is 30% in test [1] (setting [7]); 99% (active) in test [1] (setting [8]); 99% (active) in test [1] (at 50.0 µM); 55% in test [2] (setting [7]); 99% (active) in test [2] (setting [8]); 99.6% (active) in test [2] (at 50.0 µM). Moreover, the growth inhibition in test [3] (setting [7]) was 17%; in test [3] (setting [8]), 100% (active); in test [3] (at 50.0 µM) it was 99.6% (active); in test [4] (setting [7]), -9%; in test [4] (setting [8]), 98% (active); in test [4] (at 50.0 µM), 55.1%. Also, the growth inhibition in test [5] (setting [7]) is 39%; in test [5] (setting [8]) it was 99% (active); in test [5] (at 50.0 µM), 99.2% (active); in test [6] (setting [7]), 78% (active); in test [6] (setting [8]) it was 99% (active); in test [6] (at 50.0 µM), 97.7% (active).
Take `O=C1c2ccc(S(=O)(=O)O)cc2C(=O)c2ccc(S(=O)(=O)O)cc21`: the growth inhibition in test [1] (setting [7]) was 3%; in test [1] (setting [8]), 23%; in test [1] (at 50.0 µM), 49.3%; in test [2] (setting [7]), -1%; in test [2] (setting [8]) it was 21%; in test [2] (at 50.0 µM) it was 25.5%. The growth inhibition was 5% in test [3] (setting [7]); 36% in test [3] (setting [8]); 47.5% in test [3] (at 50.0 µM); 2% in test [4] (setting [7]); 26% in test [4] (setting [8]); -62.8% in test [4] (at 50.0 µM). Further, the growth inhibition was 1% in test [5] (setting [7]); 19% in test [5] (setting [8]); 55.4% in test [5] (at 50.0 µM); 4% in test [6] (setting [7]); 31% in test [6] (setting [8]); 74% (active) in test [6] (at 50.0 µM).
On to `O=C1CN(Cc2ccc(Cl)cc2)CC(=O)N2Cc3ccccc3CN12`, for which the growth inhibition is 4% in test [1] (setting [7]); -3% in test [1] (setting [8]); -16.2% in test [1] (at 50.0 µM); -4% in test [2] (setting [7]); -6% in test [2] (setting [8]); -13.8% in test [2] (at 50.0 µM). The growth inhibition in test [3] (setting [7]) is 4%; in test [3] (setting [8]), -13%; in test [3] (at 50.0 µM) it was -13.2%; in test [4] (setting [7]), -2%; in test [4] (setting [8]) it was 1%; in test [4] (at 50.0 µM), 5.1%. The growth inhibition was 6% in test [5] (setting [7]); 6% in test [5] (setting [8]); 64.2% in test [5] (at 50.0 µM); -4% in test [6] (setting [7]); -3% in test [6] (setting [8]); -11% in test [6] (at 50.0 µM).
`c1ccc2c(O[Si](Oc3cccc4ccccc34)(Oc3cccc4ccccc34)Oc3cccc4ccccc34)cccc2c1`: the growth inhibition was 7% in test [1] (setting [7]); 87% (active) in test [1] (setting [8]); 96% (active) in test [1] (at 50.0 µM); 0% in test [2] (setting [7]); 87% (active) in test [2] (setting [8]); 97.7% (active) in test [2] (at 50.0 µM). Further, the growth inhibition in test [3] (setting [7]) was 3%; in test [3] (setting [8]) it was 89% (active); in test [3] (at 50.0 µM), 97.8% (active); in test [4] (setting [7]), -5%; in test [4] (setting [8]) it was 71% (active); in test [4] (at 50.0 µM), 89.6% (active). In addition, the growth inhibition in test [5] (setting [7]) was 3%; in test [5] (setting [8]) it was 93% (active); in test [5] (at 50.0 µM) it was 96.8% (active); in test [6] (setting [7]), 2%; in test [6] (setting [8]), 86% (active); in test [6] (at 50.0 µM), 95.8% (active).
Consider `O=C(O)CCC(=O)NCCNC(=O)CC(=O)O`, for which the growth inhibition was -152% in test [1] (setting [7]); -162% in test [1] (setting [8]); 10.7% in test [1] (at 50.0 µM); -52% in test [2] (setting [7]); -51% in test [2] (setting [8]); -14.8% in test [2] (at 50.0 µM). Moreover, the growth inhibition in test [3] (setting [7]) is -57%; in test [3] (setting [8]), -63%; in test [3] (at 50.0 µM), 43%; in test [4] (setting [7]), -52%; in test [4] (setting [8]), -48%; in test [4] (at 50.0 µM), 36.3%. The growth inhibition is -68% in test [5] (setting [7]); -79% in test [5] (setting [8]); -1.55% in test [5] (at 50.0 µM); -116% in test [6] (setting [7]); -107% in test [6] (setting [8]); 9% in test [6] (at 50.0 µM).
